Several values for one entry are separate records, joined by “and”; a condition that tells them apart may be missing. Equal values may be shown once. Out of some 5,500 compounds screened, about 2,000 (36%) were called active. Roughly 18% stayed inconclusive and do not appear here. No stated cut-off is given here; in the data, active means normalized growth mostly below about 0.91 (no sharp cut-off); inconclusive means no clear call, values can overlap the other calls; inactive means mostly above about 0.92. Some of the results follow.
Experiment: chemical genetic growth profiling, strain panel (AID 1159580);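 further: tested at 20 µM; growth read once vehicle control cultures reached saturation at 30 °C; 1 = growth at the plate median or of vehicle wells; lower values mean less growth of the strain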
Conditions: S. cerevisiae deletion strains, growth OD

Measured: normalized growth

COc1cc2ccc(=O)oc2cc1O
inactive: locus YAL013W, strain DEP1, active compounds read low 1.03 | locus YAL021C, strain ccr4, active compounds read low 0.958 | locus YAL026C, strain drs2, active compounds read low 0.968 | locus YAL030W, strain snc1, active compounds read low 0.977 | locus YBL061C, strain skt5, active compounds read low 0.965 | locus YBR009C, strain hhf1, active compounds read low 1.01 | locus YBR021W, strain FUR4, active compounds read low 0.985 | locus YBR023C, strain chs3, active compounds read low 0.958 | locus YBR171W, strain sec66, active compounds read low 0.984 | locus YBR229C, strain ROT2, active compounds read low 0.946 | locus YBR231C, strain swc5, active compounds read low 0.966 | locus YBR279W, strain paf1, active compounds read low 0.96 | locus YCL011C, strain gbp2, active compounds read low 0.946 | locus YCL016C, strain dcc1, active compounds read low 0.94 | locus YCL029C, strain bik1, active compounds read low 0.979 | locus YCL069W, strain vba3, active compounds read low 0.98 | locus YCR088W, strain abp1, active compounds read low 0.985 | locus YDL005C, strain med2, active compounds read low 0.992 | locus YDL035C, strain GPR1, active compounds read low 0.97 | locus YDL040C, strain nat1, active compounds read low 0.973 | locus YDL074C, strain BRE1, active compounds read low 1.04 | locus YDL101C, strain DUN1, active compounds read low 0.999 | locus YDL185W, strain tfp1, active compounds read low 0.974 | locus YDL192W, strain arf1, active compounds read low 1 | locus YDR001C, strain nth1, active compounds read low 0.976 | locus YDR069C, strain doa4, active compounds read low 0.995 | locus YDR101C, strain arx1, active compounds read low 0.987 | locus YDR137W, strain rgp1, active compounds read low 1 | locus YDR150W, strain NUM1, active compounds read low 1 | locus YDR159W, strain sac3, active compounds read low 0.941 | locus YDR162C, strain NBP2, active compounds read low 0.953 | locus YDR195W, strain ref2 0.994 | locus YDR297W, strain sur2, active compounds read low 0.99 | locus YDR318W, strain mcm21, active compounds read low 0.992 | locus YDR334W, strain swr1, active compounds read low 0.959 | locus YDR335W, strain msn5, active compounds read low 0.96 | locus YDR388W, active compounds read low 1 | locus YDR392W, strain spt3, active compounds read low 0.883 | locus YDR502C, strain sam2, active compounds read low 0.999 | locus YEL003W, strain gim4, active compounds read low 0.987 | locus YEL037C, strain rad23, active compounds read low 0.974 | locus YEL061C, strain CIN8 (second series), active compounds read low 0.977 | locus YEL061C, strain CIN8, active compounds read low 0.987 | locus YER015W, strain faa2, active compounds read low 0.967 | locus YER016W, strain bim1, active compounds read low 0.949 | locus YER110C, active compounds read low 1.01 | locus YER111C, strain swi4, active compounds read low 0.967 | locus YER155C, strain BEM2 (second series), active compounds read low 1.01 | locus YER155C, strain BEM2, active compounds read low 1 | locus YER167W, strain BCK2, active compounds read low 0.984 | locus YFR010W, strain ubp6, active compounds read low 0.996 | locus YGL078C, strain dbp3, active compounds read low 1 | locus YGL086W, strain mad1, active compounds read low 0.998 | locus YGL167C, strain pmr1, active compounds read low 0.978 | locus YGL173C, strain kem1, active compounds read low 1.02 | locus YGL227W, strain vid30, active compounds read low 0.975 | locus YGL240W, strain doc1, active compounds read low 1 | locus YGL248W, strain PDE1, active compounds read low 0.998 | locus YGL253W, strain hxk2, active compounds read low 0.939 | locus YGR078C, strain PAC10, active compounds read low 1.02 | locus YGR135W, strain pre9, active compounds read low 1 | locus YGR252W, strain gcn5, active compounds read low 1 | locus YHR013C, strain ard1, active compounds read low 0.916 | locus YHR027C, strain rpn1, active compounds read low 0.968 | locus YHR030C, strain SLT2, active compounds read low 0.987 and 0.966 | locus YHR079C, strain IRE1 (second series), active compounds read low 1.01 | locus YHR079C, strain IRE1, active compounds read low 0.976 | locus YHR094C, strain hxt1, active compounds read low 0.992 | locus YHR129C, strain ARP1, active compounds read low 0.994 | locus YHR142W, strain chs7, active compounds read low 0.914 | locus YHR200W, strain rpn10, active compounds read low 0.991 | locus YIL066C, strain RNR3, active compounds read low 0.935 | locus YIL073C, strain SPO22, active compounds read low 1.01 | locus YIL125W, strain kgd1, active compounds read low 1 | locus YIR030C, strain dcg1, active compounds read low 0.996 | locus YJL092W, strain hpr5, active compounds read low 0.968 | locus YJL095W, strain BCK1 (second series), active compounds read low 0.987 | locus YJL095W, strain BCK1, active compounds read low 1.02 and 1.01 | locus YJL115W, strain asf1, active compounds read low 0.952 | locus YJL129C, strain trk1, active compounds read low 0.929 | locus YJL134W, strain LCB3, active compounds read low 0.982 | locus YJL154C, strain vps35, active compounds read low 0.973 | locus YJL164C, strain tpk1, active compounds read low 0.979 | locus YJL166W, strain qcr8, active compounds read low 1 | locus YJL168C, strain set2, active compounds read low 0.995 | locus YJL187C, strain SWE1 (second series), active compounds read low 1.03 | locus YJR043C, strain POL32, active compounds read low 0.954 | locus YJR066W, strain TOR1, active compounds read low 0.929 | locus YKL009W, strain mrt4, active compounds read low 1 | locus YKL068W, active compounds read low 0.992 | locus YKL085W, strain MDH1 (second series), active compounds read low 0.995 | locus YKL085W, strain MDH1, active compounds read low 0.995 | locus YKL160W, strain elf1, active compounds read low 0.931 | locus YKR001C, strain vps1, active compounds read low 0.987 | locus YKR026C, strain gcn3, active compounds read low 0.983 | locus YKR091W, strain srl3, active compounds read low 0.963 | locus YLL001W, strain dnm1, active compounds read low 1 | locus YLL026W, active compounds read low 0.971 | locus YLL041C, strain sdh2, active compounds read low 0.999 | locus YLR027C, strain aat2, active compounds read low 0.989 | locus YLR039C, strain RIC1, active compounds read low 0.971 | locus YLR058C, strain SHM2, active compounds read low 0.988 | locus YLR102C, strain apc9, active compounds read low 1 | locus YLR113W, strain HOG1, active compounds read low 1.04 | locus YLR221C, strain rsa3, active compounds read low 1.03 | locus YLR258W, strain gsy2, active compounds read low 0.95 | locus YLR262C, strain YPT6 (second series), active compounds read low 0.982 | locus YLR262C, strain YPT6, active compounds read low 0.969 | locus YLR268W, strain sec22, active compounds read low 1.01 | locus YLR320W, strain mms22, active compounds read low 1.01 | locus YLR330W, strain CHS5, active compounds read low 0.988 | locus YLR342W, strain FKS1 (second series), active compounds read low 0.988 | locus YLR342W, strain FKS1, active compounds read low 0.973 | locus YLR357W, strain rsc2, active compounds read low 0.947 | locus YLR370C, strain arc18, active compounds read low 0.964 | locus YLR371W, strain rom2, active compounds read low 0.994 | locus YLR384C, strain iki3, active compounds read low 0.941 | locus YLR418C, strain cdc73, active compounds read low 1 | locus YML016C, strain PPZ1, active compounds read low 0.986 | locus YML032C, strain rad52, active compounds read low 0.986 | locus YML120C, strain ndi1, active compounds read low 1 | locus YML124C, strain tub3, active compounds read low 1.01 | locus YMR058W, strain fet3, active compounds read low 0.971 | locus YMR078C, strain ctf18, active compounds read low 1 | locus YMR125W, strain sto1, active compounds read low 0.97 | locus YMR129W, active compounds read low 0.976 | locus YMR205C, strain PFK2, active compounds read low 1 | locus YMR223W, strain ubp8, active compounds read low 0.997 | locus YMR231W, strain pep5, active compounds read low 0.992 | locus YMR307W, strain GAS1, active compounds read low 0.904 | locus YNL067W, strain RPL9B, active compounds read low 1.06 | locus YNL071W, strain lat1, active compounds read low 0.986 | locus YNL183C, strain NPR1, active compounds read low 0.975 | locus YNL209W, strain ssb2, active compounds read low 0.968 | locus YNL233W, strain BNI4, active compounds read low 1.07 | locus YNL248C, strain rpa49, active compounds read low 0.903 | locus YNL250W, strain rad50, active compounds read low 1.01 | locus YNL271C, strain bni1, active compounds read low 0.994 | locus YNL298W, strain CLA4, active compounds read low 0.994 | locus YNL307C, strain MCK1, active compounds read low 1 | locus YNL322C, strain KRE1 (second series), active compounds read low 0.948 | locus YNR049C, strain mso1, active compounds read low 0.955 | locus YNR052C, strain pop2, active compounds read low 1.03 | locus YOL012C, strain htz1 0.802 | locus YOL147C, strain pex11, active compounds read low 0.999 | locus YOR001W, strain rrp6, active compounds read low 1.03 | locus YOR061W, strain CKA2, active compounds read low 0.975 | locus YOR069W, strain VPS5, active compounds read low 0.987 | locus YOR070C, strain gyp1, active compounds read low 0.975 | locus YOR080W, strain dia2, active compounds read low 0.967 | locus YOR083W, strain WHI5, active compounds read low 0.896 | locus YOR106W, strain vam3, active compounds read low 0.923 | locus YOR136W, strain idh2, active compounds read low 0.998 | locus YOR144C, strain elg1, active compounds read low 1 | locus YOR184W, strain ser1, active compounds read low 0.995 | locus YOR231W, strain MKK1, active compounds read low 0.976 | locus YOR265W, strain rbl2, active compounds read low 0.97 | locus YOR270C, strain vph1, active compounds read low 0.923 | locus YOR290C, strain snf2, active compounds read low 0.929 | locus YOR316C, strain cot1, active compounds read low 0.994 | locus YPL051W, strain arl3, active compounds read low 0.963 | locus YPL078C, strain atp4, active compounds read low 0.939 | locus YPL106C, strain sse1, active compounds read low 0.899 | locus YPL240C, strain hsp82, active compounds read low 0.987 | locus YPL241C, strain CIN2, active compounds read low 0.997 | locus YPL256C, strain CLN2, active compounds read low 1.01 | locus YPR119W, strain clb2, active compounds read low 0.995 | locus YPR141C, strain kar3, active compounds read low 0.989 | locus YPR163C, strain tif3, active compounds read low 0.989 | locus YPR167C, strain met16, active compounds read low 0.997 | strain wtn01, active compounds read low 1.01
